The source of these data is PubChem BioAssay (NCI).

Test systems include T-47D breast; BT-549 breast; MDA-MB-435 melanoma; SW-620 colon; MCF7 breast; HCT-116 colon; HCC-2998 colon; KM12 colon.
Common to all, as to assay: NCI-60 one-dose screen, 48 h (100 = growth as untreated, 0 = no growth, -100 = all killed)
Common to all, as to conditions: 10 µM unless noted

This is part of a sample that, as a whole, favours compounds with a hit. Of some 83,000 tested, about 20% had one in any assay.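 Step 1: grow cells in 96-well plates. Step 2: add test compound at a single concentration. Step 3: incubate 48 h. Step 4: record percent growth.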 Values without a mark were called inactive. The source made the active and inactive calls. The calls were made as follows: active = growth percent below 10; inactive = the rest.

Consider `CCCCCCCC/C=C\CCCCCCCCOc1ccc(CC(=O)NCC[N+]2(C)CCOCC2)cc1`, for which the growth in the assay with T-47D breast was 84.2%; in the assay on BT-549 breast, 78.1%; in the assay with MDA-MB-435 melanoma, 89.1%; in the assay on SW-620 colon it was 81.2%; in the assay with MCF7 breast it was 81.7%; with HCT-116 colon it was 73.8%. Besides, the growth with HCC-2998 colon was 56.2%; in the assay with KM12 colon it was 51.3%.
As to `CO[C@H](C(=O)[C@@H](O)[C@@H](C)O)[C@@H]1Cc2cc3cc(O[C@H]4C[C@@H](O[C@H]5C[C@@H](O)[C@H](O)C(C)O5)[C@H](O)C(C)(O)O4)cc(O)c3c(O)c2C(=O)[C@H]1O[C@H]1C[C@@H](O[C@H]2C[C@@H](O[C@H]3C[C@@H](OC)[C@H](O)C(C)O3)[C@@H](O)C(C)O2)[C@H](O)C(C)O1` (stereo not given in full), the growth is 13.5% in the assay on T-47D breast; 4.37% (active) in the assay with BT-549 breast; 24.8% with MDA-MB-435 melanoma; 34% with SW-620 colon; 6.89% (active) in the assay with MCF7 breast; 6.03% (active) in the assay on HCT-116 colon. For the same molecule, the growth in the assay on HCC-2998 colon is 39.9%; in the assay with KM12 colon, 14.9%.
Take `COc1cc(/C=C/C(=O)c2ccc(-n3cc(CN4CCN(c5cc6c(cc5F)c(=O)c(C(=O)O)cn6C5CC5)CC4)nn3)cc2)ccc1O`: the growth is 75.3% in the assay on T-47D breast; 90.4% in the assay with BT-549 breast; 74% with MDA-MB-435 melanoma; 85.4% in the assay with SW-620 colon; 37.6% in the assay with MCF7 breast; -53.4% (active) in the assay on HCT-116 colon. Also, the growth is 59.3% in the assay on HCC-2998 colon and 29.9% in the assay with KM12 colon.
For `COc1ccc(/C=C(/c2ccccc2)[N+](=O)[O-])c(OC)c1`, the growth was -6.78% (active) in the assay on T-47D breast; -17.7% (active) with BT-549 breast; -21.6% (active) with MDA-MB-435 melanoma; -71.3% (active) in the assay on SW-620 colon; 3.58% (active) with MCF7 breast; -42.8% (active) with HCT-116 colon. For the same molecule, the growth is -71.4% (active) in the assay with HCC-2998 colon and -32.4% (active) in the assay on KM12 colon.
Turning to `COC1=C(C)C(=O)N2[C@@H]1[C@H](c1ccccc1)OC21C=CC(=O)C=C1`, the growth in the assay with T-47D breast is 17.6%; in the assay on BT-549 breast, -34.1% (active); in the assay with MDA-MB-435 melanoma it was -48.8% (active); in the assay on SW-620 colon it was -36% (active); with MCF7 breast, 7.61% (active); with HCT-116 colon, -51% (active). In addition, the growth with HCC-2998 colon is 35.7%; in the assay on KM12 colon, 52.8%.
Consider `C#Cc1cccc(Nc2nc(C)nc3cc(NC(=O)CCl)ccc23)c1`, for which the growth in the assay on T-47D breast is -55.3% (active); in the assay on BT-549 breast, -71.2% (active); with MDA-MB-435 melanoma, -51.1% (active); in the assay on SW-620 colon, -63.6% (active); in the assay with MCF7 breast, -68% (active); with HCT-116 colon, -65.2% (active). Also, the growth in the assay on HCC-2998 colon is -88.1% (active); in the assay with KM12 colon, -73.7% (active).
Consider `CC1=CCC(OC(=O)C(C)(C)CC(O)(C(C)O)C(O)C2(C)C=CC(Cc3ccc(C(C)C)cc3)(C(C)C)CC2)(C(C)C)CC1` (stereo not given), for which the growth in the assay with T-47D breast is 98.9%; in the assay on BT-549 breast, 109%; with MDA-MB-435 melanoma it was 94.1%; in the assay with SW-620 colon, 92.6%; in the assay on MCF7 breast it was 102%; in the assay on HCT-116 colon, 93.7%. The growth in the assay with HCC-2998 colon was 103%; in the assay with KM12 colon, 105%.
As to `CCOC(=O)c1ccccc1-c1c2ccc(=[N+](C)C)cc-2oc2cc(N(C)C)ccc12`, the growth in the assay on T-47D breast is 6.72% (active); with BT-549 breast, -10.1% (active); in the assay with MDA-MB-435 melanoma, 11.8%; in the assay on SW-620 colon, 15%; in the assay on MCF7 breast, 3.95% (active); with HCT-116 colon, 4.32% (active). Moreover, the growth with HCC-2998 colon was 96.9%; with KM12 colon, 7.32% (active).
Turning to `CC(C)N1C(=O)/C(=c2\sc3n(c2=O)C2C(NN=3)N(C)C(=O)N2C)c2ccccc21` (stereo not given), the growth is 64.8% in the assay on T-47D breast; 72.1% with BT-549 breast; -21.2% (active) in the assay with MDA-MB-435 melanoma; 29.6% with SW-620 colon; 21.4% in the assay on MCF7 breast; 51.4% in the assay with HCT-116 colon. Moreover, the growth in the assay on HCC-2998 colon was 78.8%; with KM12 colon it was 44.2%.
With `O=C1Nc2ccccc2/C1=C\c1c[nH]c2ccc(Br)cc12`, the growth is 26.6% with T-47D breast; 116% in the assay on BT-549 breast; 69% in the assay with MDA-MB-435 melanoma; 93.7% with SW-620 colon; 29.5% in the assay on MCF7 breast; 85.8% in the assay on HCT-116 colon. Besides, the results for the growth with HCC-2998 colon and with KM12 colon were 71.6% and 12.9%, respectively.
`CN1CCN(c2ccc3nc4c(nc3c2C(F)(F)F)C(=O)c2ncccc2C4=O)CC1`: the growth in the assay on T-47D breast is -28.4% (active); in the assay with BT-549 breast, -97% (active); with MDA-MB-435 melanoma, -91.8% (active); in the assay with SW-620 colon, 4.71% (active); with MCF7 breast it was -57% (active); with HCT-116 colon it was 0.984% (active). Further, the growth was -26.9% (active) with HCC-2998 colon and 13% with KM12 colon.
Take `O=C(O)/C=C/C(=O)Nc1cccc(Cn2nnc3cc(Cl)c(Cl)cc32)c1`: the growth was 93.2% with T-47D breast; 80.1% in the assay on BT-549 breast; 106% in the assay on MDA-MB-435 melanoma; 96.3% with SW-620 colon; 89% in the assay on MCF7 breast; 96.9% in the assay on HCT-116 colon. For the same molecule, the growth in the assay on HCC-2998 colon is 112%; in the assay on KM12 colon, 109%.
Take `O=C(CCl)NNc1nccc(Nc2ccc(S(=O)(=O)Nc3ccncc3)cc2)n1`: the growth was 15.9% with T-47D breast; 25.6% in the assay with BT-549 breast; 41.3% in the assay with MDA-MB-435 melanoma; 28.5% with SW-620 colon; 22.3% with MCF7 breast; 10.7% with HCT-116 colon. The growth in the assay with HCC-2998 colon is 95.3%; in the assay on KM12 colon it was 62%.
For the molecule `C=C1CC[C@@H]2C(C)(C)[C@@H](O)CC[C@@]2(C)[C@@H]1COc1ccc2ccc(=O)oc2c1`, the growth with T-47D breast is -12.4% (active); in the assay with BT-549 breast, 72.7%; with MDA-MB-435 melanoma, 81.5%; with SW-620 colon, 99.4%; in the assay with MCF7 breast, 50.2%; in the assay with HCT-116 colon it was 76.6%. The growth was 92.3% with HCC-2998 colon and 70% in the assay with KM12 colon.
On to `C[C@@H]1O[C@@H](O[C@@H]2C[C@H](c3ccc4c(c3O)C(=O)C3=C(C4=O)[C@@]4(O)C(=O)C[C@](C)(O)C[C@@]4(O)C=C3)O[C@H](C)[C@H]2O)CC[C@@H]1O[C@H]1C[C@@H](O)[C@H](O)[C@@H](C)O1`, for which the growth with T-47D breast is 78.7%; in the assay with BT-549 breast it was 100%; in the assay on MDA-MB-435 melanoma, 106%; in the assay on SW-620 colon, 94.4%; in the assay with MCF7 breast, 86.4%; in the assay on HCT-116 colon, 91.1%. Besides, the results for the growth in the assay with HCC-2998 colon and in the assay on KM12 colon were 103% and 101%, respectively.
